Source: PubChem BioAssay AID720597 (Broad Institute, 2013)
Measured potencies and affinities stand elsewhere. Active and inactive are the calls of the source.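 How the source made its calls: active means fitted half-maximal dose no more than twice the top valid tested dose, for compounds that lower signal; inconclusive means fit invalid, or curve flat with activity between -70 and -30; inactive means potency past limit, curve flat within ±30, or signal increasing.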

The compounds below were run against NAD-dependent protein deacylase sirtuin-5, mitochondrial (Homo sapiens) (UniProt Q9NXA8) (assay: SIRT5 deacylase inhibitors, dose response, biochemical, fluorescence imaging, cherry-pick, set 6 (AID 720597;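 further: lower AMC signal can also come from blocking the trypsin step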)). Conditions: Purified SirT5, succinyl-peptide-AMC/trypsin fluorescence; series mostly up to 15 µM.
Chain of NAD-dependent protein deacylase sirtuin-5, mitochondrial (Homo sapiens) (Q9NXA8 whole entry, looked up): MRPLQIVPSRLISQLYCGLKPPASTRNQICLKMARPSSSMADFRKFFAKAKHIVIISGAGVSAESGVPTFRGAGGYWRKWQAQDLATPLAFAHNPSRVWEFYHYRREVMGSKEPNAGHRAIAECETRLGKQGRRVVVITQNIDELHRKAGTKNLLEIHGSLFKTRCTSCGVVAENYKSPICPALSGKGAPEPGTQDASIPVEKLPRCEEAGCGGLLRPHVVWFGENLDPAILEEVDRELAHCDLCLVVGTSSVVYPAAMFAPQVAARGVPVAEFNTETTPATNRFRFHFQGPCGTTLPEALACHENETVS

outcome, inactive:
COc1ccc(NC(=O)Nc2ccc3c(c2)C(=O)N([C@H](C)CO)C[C@@H](C)[C@@H](CN(C)Cc2ccc(C(F)(F)F)cc2)O3)cc1
COc1ccc(NC(=O)N(C)C[C@@H]2Oc3ccc(NS(=O)(=O)c4ccc(F)cc4)cc3C(=O)N([C@@H](C)CO)C[C@H]2C)cc1
C[C@@H]1CN([C@@H](C)CO)C(=O)c2cc(NS(=O)(=O)c3ccccc3)ccc2O[C@@H](C)CCCCO[C@H]1CN(C)S(=O)(=O)c1ccc(Cl)cc1
CN(C)C(=O)c1cccc(-c2ccc([C@H]3[C@H](CO)N4CCCCN(S(C)(=O)=O)C[C@@H]34)cc2)c1
C[C@H]1CN([C@@H](C)CO)C(=O)c2cccc(NC(=O)c3nc4ccccc4s3)c2O[C@H]1CN(C)Cc1ccc(C(F)(F)F)cc1
CN(C)C(=O)c1ccc(-c2ccc([C@H]3[C@H](CO)N4CCCCN(CCC(F)(F)F)C[C@@H]34)cc2)cc1
C[C@H]1CN([C@@H](C)CO)S(=O)(=O)c2ccc(-c3cncnc3)cc2O[C@H]1CN(C)Cc1ccccn1
COc1ccc(NC(=O)Nc2ccc3c(c2)C(=O)N([C@H](C)CO)C[C@@H](C)[C@@H](CN(C)Cc2ccccc2)OCCCC[C@H](C)O3)cc1
C[C@@H]1CCCCO[C@@H](CN(C)Cc2ccc(C(F)(F)F)cc2)[C@H](C)CN([C@@H](C)CO)C(=O)c2cc(NS(=O)(=O)c3ccccc3)ccc2O1
C[C@H]1CN([C@@H](C)CO)S(=O)(=O)c2ccc(-c3cccc(F)c3)cc2O[C@@H]1CN(C)S(=O)(=O)c1ccc(F)cc1
C[C@H](CO)N1C[C@H](C)[C@H](CN(C)C(=O)Nc2ccc(C(F)(F)F)cc2)OCCCC[C@H](C)Oc2ccc(NS(=O)(=O)c3ccc(Cl)cc3)cc2C1=O
O=C(c1cnccn1)N1CC(=O)N2[C@@H](CO)[C@H](c3ccc(C#CC4CC4)cc3)[C@@H]2C1
COc1ccc(S(=O)(=O)Nc2ccc3c(c2)C(=O)N([C@@H](C)CO)C[C@@H](C)[C@H](CN(C)Cc2ccc(Oc4ccccc4)cc2)O3)cc1
C[C@H]1CN([C@@H](C)CO)S(=O)(=O)c2ccc(C3=CCCC3)cc2O[C@@H]1CN(C)Cc1ccccc1
COc1cccc(NC(=O)N2CC(=O)N3[C@H](CO)[C@H](c4ccc(C#CCC5CCCC5)cc4)[C@@H]3C2)c1
C[C@@H]1CN([C@H](C)CO)C(=O)c2cccc(NC(=O)c3nc4ccccc4s3)c2O[C@@H]1CN(C)C(=O)NC1CCCCC1
O=C(C[C@@H]1C[C@H]2c3cc(NC(=O)Nc4ccccc4F)ccc3O[C@H]2[C@H](CO)O1)NCC1CC1
Cc1cccc(-c2ccc([C@H]3[C@H]4CN(S(=O)(=O)c5cccc(F)c5)CC(=O)N4[C@H]3CO)cc2)c1
Cc1ccc(S(=O)(=O)N[C@H]2CC[C@@H](CCn3cc(C(C)C)nn3)O[C@H]2CO)cc1
C[C@H](NC(=O)[C@@H]1[C@@H](CO)[C@@H]2Cn3c(cccc3=O)[C@H]1N2Cc1ccccc1)c1ccccc1
COc1cccc(NC(=O)N2CC(=O)N3[C@H](C2)[C@@H](c2ccc(C#CCC4CCCC4)cc2)[C@@H]3CO)c1
C[C@@H]1CN([C@@H](C)CO)C(=O)c2cccc(NC(=O)c3ccncc3)c2O[C@H]1CN(C)Cc1ccccc1
Cc1ccc(-c2cnc3c(c2)C(=O)N([C@H](C)CO)C[C@H](C)[C@@H](CN(C)Cc2ccccc2F)O3)cc1
O=C(C[C@@H]1CC[C@@H](NS(=O)(=O)c2ccc(F)cc2)[C@@H](CO)O1)N1CCC(Cc2ccccc2)CC1
COc1ccc(S(=O)(=O)Nc2ccc3c(c2)C(=O)N([C@@H](C)CO)C[C@H](C)[C@H](CN(C)S(=O)(=O)c2ccc(Cl)cc2)OCCCC[C@@H](C)O3)cc1
C[C@H]1CN([C@@H](C)CO)C(=O)c2cccc(NS(=O)(=O)c3cn(C)cn3)c2O[C@H]1CN(C)Cc1ccc(Oc2ccccc2)cc1
C[C@@H]1CN([C@@H](C)CO)C(=O)c2cc(NC(=O)Cc3cn(C)c4ccccc34)ccc2O[C@@H]1CN(C)Cc1ccc(Oc2ccccc2)cc1
Cc1ccc(S(=O)(=O)Nc2ccc3c(c2)C(=O)N([C@@H](C)CO)C[C@H](C)[C@H](CN(C)S(=O)(=O)c2ccccc2)OCCCC[C@@H](C)O3)cc1
COc1ccc(S(=O)(=O)N(C)C[C@H]2OCCCC[C@H](C)Oc3ccc(NS(=O)(=O)c4ccc(F)cc4)cc3C(=O)N([C@@H](C)CO)C[C@@H]2C)cc1
CCCC#Cc1ccc2c(c1)O[C@@H](CN(C)C(=O)c1ccccc1F)[C@@H](C)CN([C@@H](C)CO)S2(=O)=O
Cc1ccc(S(=O)(=O)N(C)C[C@H]2OCCCC[C@H](C)Oc3ccc(NS(=O)(=O)c4ccccc4)cc3C(=O)N([C@@H](C)CO)C[C@@H]2C)cc1
C[C@@H]1CN([C@@H](C)CO)C(=O)c2cc(NC(=O)Cc3ccccc3)ccc2O[C@H]1CN(C)Cc1ccc(Oc2ccccc2)cc1
CO[C@H]1CN(C)C(=O)c2cc(NC(=O)c3ccccc3F)ccc2OC[C@@H](C)NC[C@@H]1C
CCCC#Cc1ccc(CC[C@H]2O[C@H]3CC[C@@H](CO)O[C@H]3C[C@H]2NS(=O)(=O)c2ccccc2)cc1
O=C(Nc1cc(F)ccc1F)N1CC(=O)N2[C@H](C1)[C@@H](c1ccc(C#CC3CCCCC3)cc1)[C@@H]2CO
O=C(CN1CCOCC1)N1CC[C@H]2[C@H](CO)Nc3ccc(-c4ccc(F)cc4)cc3[C@H]21
CC(C)C#Cc1ccc([C@@H]2[C@@H](CO)N3C(=O)CN(C(=O)c4ccc5c(c4)OCO5)C[C@H]23)cc1
CCCC#Cc1ccc([C@H]2[C@H]3CN(C(=O)Cc4cccnc4)CC(=O)N3[C@H]2CO)cc1
C[C@H](CO)N1C[C@H](C)[C@H](CN(C)C(=O)Nc2ccc(F)cc2)Oc2cc(/C=C/c3ccccc3)ccc2S1(=O)=O
COc1cccc(S(=O)(=O)N(C)C[C@H]2Oc3cc(C4=CCCC4)ccc3S(=O)(=O)N([C@H](C)CO)C[C@H]2C)c1
